Shown are actives, neighbours in structure and some others; about 0.9% of the full set was active somewhere.
PPARg SRC1 recr – PPARgamma agonists recruiting SRC-1 coactivator, primary screen, biochemical | Peroxisome proliferator-activated receptor gamma (Homo sapiens), P37231 | PPARgamma-SRC-1 coactivator recruitment biochemical assay | activation, % at 8 µM | hit rate 0.41% among 200,000 | AID 631, 2007; in the data active means activation above about 19%;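 further: 0% = DMSO and 100% = reference agonist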
SRC2 TRFRET art – TR-FRET signal artefacts, primary screen, artefact control for PPARgamma SRC-2 agonist project, biochemical | TR-FRET artefact counter-screen; active compounds read high | TR-FRET ratio at 8 µM | hit rate 0.4% among 200,000; in the data active means TR-FRET ratio above about 2000
PPARg SRC-2 ag – agonists of PPARg-SRC-2 recruitment, primary screen, biochemical, HTS | Peroxisome proliferator-activated receptor gamma (Homo sapiens), P37231 | PPARgamma LBD-SRC-2 recruitment | activation, % at 8 µM | hit rate 0.34% among 200,000;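 further: 0% = vehicle and 100% = reference agonist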
SRC1 TRFRET art – TR-FRET detection interference compounds, primary screen, artefact control for PPARgamma SRC-1 recruitment agonists, biochemical, TR-FRET emission ratio | TR-FRET ratio at 8 µM | TR-FRET detection artefact counter-screen; active compounds read high | hit rate 0.34% among 99,000; in the data active means TR-FRET ratio above about 2300
PPARg SRC-3 ag – PPARgamma agonists recruiting SRC-3 coactivator, primary screen, biochemical. Peroxisome proliferator-activated receptor gamma (Homo sapiens), P37231. biochemical PPARgamma/SRC-3 coactivator recruitment assay. activation, % at 8 µM. hit rate 0.26% among 200,000. AID 731, 2007; in the data active means activation above about 23%;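 further: 0% = DMSO and 100% = reference agonist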
SRC3 TRFRET art – TR-FRET detection interference compounds, artefact control for PPARgamma SRC-3 recruitment agonists, biochemical, TR-FRET ratio. hit rate 0.39% among 99,000. AID 1048, 2008. TR-FRET artefact counter-screen, PPARgamma/SRC-3 format; active compounds read high. TR-FRET ratio at 8 µM; in the data active means TR-FRET ratio above about 2000
PPARg SRC2 conf – agonists of PPARgamma SRC-2 coactivator recruitment, confirmation, biochemical, HTS | shares compounds with PPARg SRC-3 ag | biochemical SRC-2 recruitment by PPARgamma | activation, % at 8 µM | hit rate 52% among 790;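 further: 0% = vehicle alone and 100% = reference agonist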
PPARg SRC1 ag – PPARgamma agonists recruiting SRC-1 coactivator, confirmation, biochemical; shares compounds with PPARg SRC-3 ag; PPARgamma–SRC-1 coactivator recruitment biochemical assay; activation, % at 8 µM; hit rate 43% among 790; in the data active means activation above about 20%;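 further: 0% = vehicle wells and 100% = reference agonist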
PPARg SRC3 conf – PPARgamma-driven SRC-3 coactivator recruitment agonists, confirmation, biochemical; hit rate 29% among 790; AID 1301, 2008; biochemical PPARgamma-SRC-3 coactivator recruitment, agonist mode; activation, % at 8 µM; shares compounds with PPARg SRC-3 ag; in the data active means activation above about 24%;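 further: 0% = vehicle wells and 100% = reference agonist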
Target sequence (P37231 whole entry, looked up): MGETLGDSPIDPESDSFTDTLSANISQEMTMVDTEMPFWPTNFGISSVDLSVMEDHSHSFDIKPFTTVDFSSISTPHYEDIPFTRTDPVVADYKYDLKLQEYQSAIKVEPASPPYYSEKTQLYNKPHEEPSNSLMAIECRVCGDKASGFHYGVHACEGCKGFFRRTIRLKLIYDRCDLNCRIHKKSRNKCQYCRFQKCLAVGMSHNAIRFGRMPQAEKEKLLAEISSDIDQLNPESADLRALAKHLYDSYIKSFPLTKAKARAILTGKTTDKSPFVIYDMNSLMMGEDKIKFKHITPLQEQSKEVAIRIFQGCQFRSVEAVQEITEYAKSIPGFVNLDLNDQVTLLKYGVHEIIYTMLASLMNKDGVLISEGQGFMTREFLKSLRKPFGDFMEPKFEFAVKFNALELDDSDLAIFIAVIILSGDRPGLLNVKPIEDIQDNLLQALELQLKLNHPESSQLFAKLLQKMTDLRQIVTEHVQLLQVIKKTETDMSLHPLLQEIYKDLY
Target sequence (Q9Y6Q9 whole entry, looked up): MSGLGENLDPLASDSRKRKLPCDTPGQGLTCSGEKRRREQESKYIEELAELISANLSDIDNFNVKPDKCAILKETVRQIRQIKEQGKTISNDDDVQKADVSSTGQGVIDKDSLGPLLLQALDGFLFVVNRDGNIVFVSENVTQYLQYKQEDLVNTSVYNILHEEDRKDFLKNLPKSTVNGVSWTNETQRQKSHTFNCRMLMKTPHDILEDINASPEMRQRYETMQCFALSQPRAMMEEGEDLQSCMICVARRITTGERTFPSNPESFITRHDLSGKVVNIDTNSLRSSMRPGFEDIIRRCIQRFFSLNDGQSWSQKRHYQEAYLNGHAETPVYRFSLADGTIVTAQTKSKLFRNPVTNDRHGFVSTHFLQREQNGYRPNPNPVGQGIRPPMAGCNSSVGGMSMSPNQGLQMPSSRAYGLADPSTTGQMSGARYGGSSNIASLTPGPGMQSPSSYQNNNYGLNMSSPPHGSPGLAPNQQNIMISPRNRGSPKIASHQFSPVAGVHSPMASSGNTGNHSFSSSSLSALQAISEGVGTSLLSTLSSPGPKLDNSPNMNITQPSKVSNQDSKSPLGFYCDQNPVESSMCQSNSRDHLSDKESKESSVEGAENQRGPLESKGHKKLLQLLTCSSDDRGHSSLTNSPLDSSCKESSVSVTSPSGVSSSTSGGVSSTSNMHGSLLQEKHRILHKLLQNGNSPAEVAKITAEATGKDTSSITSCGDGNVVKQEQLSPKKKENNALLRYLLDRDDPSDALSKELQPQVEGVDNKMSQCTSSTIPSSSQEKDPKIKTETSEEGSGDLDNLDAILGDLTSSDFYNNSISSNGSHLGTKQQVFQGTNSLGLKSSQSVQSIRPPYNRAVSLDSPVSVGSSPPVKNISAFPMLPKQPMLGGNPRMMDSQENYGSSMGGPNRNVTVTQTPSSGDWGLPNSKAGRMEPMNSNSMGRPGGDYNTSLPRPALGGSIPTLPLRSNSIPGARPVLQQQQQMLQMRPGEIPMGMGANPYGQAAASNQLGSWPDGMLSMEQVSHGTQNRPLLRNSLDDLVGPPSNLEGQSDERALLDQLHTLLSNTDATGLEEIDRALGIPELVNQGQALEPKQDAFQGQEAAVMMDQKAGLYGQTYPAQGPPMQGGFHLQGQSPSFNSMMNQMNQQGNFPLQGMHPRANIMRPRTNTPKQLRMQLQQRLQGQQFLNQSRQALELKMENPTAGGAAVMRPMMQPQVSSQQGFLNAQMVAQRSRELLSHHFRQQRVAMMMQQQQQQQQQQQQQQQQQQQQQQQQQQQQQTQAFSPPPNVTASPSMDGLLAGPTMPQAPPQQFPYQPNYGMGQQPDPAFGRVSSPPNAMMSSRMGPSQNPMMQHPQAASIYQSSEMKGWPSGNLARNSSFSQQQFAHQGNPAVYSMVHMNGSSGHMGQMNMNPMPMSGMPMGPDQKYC
Active calls of the source: *; x = no result given. Unless noted, no stated cut-off is given here; in the data, active means activation above about 22%; inactive means the rest.

SMILES	PPARg SRC1 recr	SRC2 TRFRET art	PPARg SRC-2 ag	SRC1 TRFRET art	PPARg SRC-3 ag	SRC3 TRFRET art	PPARg SRC2 conf	PPARg SRC1 ag	PPARg SRC3 conf
O=C(Nc1nc(-c2ccc3c(c2)OCCO3)cs1)c1ccc(S(=O)(=O)N2CCCCC2)cc1	6	1917	17	x	9	x	x	x	x
CSc1oc(-c2ccccc2)nc1S(=O)(=O)c1ccc(C)cc1	16	1843	26*	2106	16	2062*	25*	20*	18
S=c1[nH]nc(-c2ccccn2)n1/N=C/c1ccc(-c2ccccc2Br)o1	69*	4475*	129*	5322*	69*	4805*	82*	60*	53*
Cc1ccc(-n2nnnc2SCc2ccccn2)cc1C	5	1453	1	x	13	x	x	x	x
O=C1C=C(c2cccs2)CC(c2cccs2)C1n1cnc([N+](=O)[O-])c1 (configuration not stated)	12	1790	20	x	26*	x	18	20*	12
CCC(=O)NC(Nc1sc2c(c1C(=O)OC)CCCC2)(C(F)(F)F)C(F)(F)F	-3	1419	0	x	-2	x	x	x	x
O=C(CSc1c2c(nc3cc(Cl)ccc13)CCCC2)NCCN1CCOCC1	27*	2224*	32*	2381*	19	2338*	16	13	13
CC1CCc2c(nc3ncnn3c2NCCN(C)C)C1 (configuration not stated)	-2	1649	-2	1701	0	1418	x	x	x
COC(=O)c1[nH]c2ccc(Br)cc2c1NC(=O)CN1CCCc2ccccc21	32*	2282*	42*	x	50*	x	16	10	7
CCOC(=O)c1c(NC(=O)CSc2nnc(-c3ccccc3)o2)sc(C(C)=O)c1C	12	1725	11	x	20	x	x	x	x
COc1cc(NS(C)(=O)=O)c(OC)cc1NC(=O)c1ccccc1	-10	1526	2	x	-7	x	x	x	x
COc1ccccc1-c1n[nH]c(=S)n1-c1ccccc1	62*	2941*	63*	x	84*	x	57*	39*	39*
O=C(Nc1ccncc1)c1cn(-c2ccccc2)nc1-c1cccs1	2	1391	3	x	-4	x	x	x	x
COCCCNc1oc(-c2cccs2)nc1S(=O)(=O)c1ccc(C)cc1	15	1478	-2	1713	33*	1632	2	14	16
O=C(NC1CCCCC1)C(=S)NC1CCCCC1	4	1338	-4	1806	-1	1549	x	x	x
CCOC(=O)c1cnc(Nc2nc3ccccc3o2)nc1CN1CCN(C)CC1	1	1479	-1	x	-7	x	x	x	x
COC(=O)CSc1ccc(S(=O)(=O)N2CCOCC2)cc1[N+](=O)[O-]	-6	1479	2	1962	3	1576	x	x	x
Cc1ccc(C(C(=O)NCc2ccco2)N(CCc2ccccc2)C(=O)Cn2nnc3ccccc32)o1 (configuration not stated)	8	1653	16	1885	32*	1671	12	5	16
O=c1c(Cl)c(N2CCN(S(=O)(=O)c3ccc(F)cc3)CC2)cnn1-c1cccc(Cl)c1	47*	1804	5	x	45*	x	45*	39*	24*
C/C(=N/NS(=O)(=O)c1ccc(C)cc1)c1cccc(NC(=O)c2cccc(Cl)c2)c1	9	1498	7	x	-1	x	x	x	x
O=c1c2c(-c3cccs3)csc2ncn1-c1ccccc1	-2	1481	0	x	2	x	x	x	x
O=C(O)CSc1c2c(nc3cc(C(=O)N4CCCC4)ccc13)CCCC2	0	1578	9	1966	2	1613	x	x	x
O=C(CCSc1nnc2ccc3ccccc3n12)Nc1ccc(F)cc1	10	1920	17	x	33*	x	29*	24*	19
COc1ccc2c(c1)Sc1ccccc1N2	27*	1917	17	2097	13	1823	11	14	13
Cc1ccc(S(=O)(=O)N(CC(=O)N2CCN(c3ccc(F)cc3)CC2)C2CCCCC2)cc1	10	1657	5	x	2	x	x	x	x
SMILES	PPARg SRC1 recr	SRC2 TRFRET art	PPARg SRC-2 ag	SRC1 TRFRET art	PPARg SRC-3 ag	SRC3 TRFRET art	PPARg SRC2 conf	PPARg SRC1 ag	PPARg SRC3 conf
O=c1c2sccc2nc(SCc2cc(=O)n3cc(Br)ccc3n2)n1Cc1ccccn1	23*	2046*	23*	2338*	14	2195*	11	7	9
CCCN(CCC)CCCNC(=O)c1cc2c(=O)[nH]c3ccccc3c2n1C	-2	1538	3	1663	-1	1380	x	x	x
COCCNC(=S)N(Cc1cc2cc(C)ccc2n2nnnc12)C1CCCC1	-9	1421	1	1583	1	1536	x	x	x
Cc1ccc(C(C)C)c(OCc2ccc(C(=O)N/N=C/c3cccc(O)c3O)cc2)c1	3	1597	6	1871	-1	1577	x	x	x
COc1cc(-c2n[nH]c(=S)n2-c2cc(C(F)(F)F)ccc2Cl)cc(OC)c1OC	4	1517	5	1880	1	1643	x	x	x
CCC1(C)Cc2c(C#N)c(N)sc(=S)c2CO1 (configuration not stated)	12	1619	13	x	27*	x	6	8	7
O=C1CCCC(=O)N1c1ccc(N2CCOCC2)c([N+](=O)[O-])c1	-8	1612	3	1827	-4	1645	x	x	x
COc1ccc(-c2ccc(C#N)c(SCC(=O)Nc3sc4c(c3C#N)CCC4)n2)cc1OC	11	1523	7	x	2	x	x	x	x
Cn1c(=O)cc(SCC(=O)NCCCN2CCN(c3ccc(F)cc3)CC2)c2ccccc21	97*	4545*	95*	x	134*	x	51*	34*	36*
O=c1oc2cc(O)c(Cl)cc2c2ccccc12	59*	4246*	102*	3291*	54*	4295*	55*	34*	39*
Cc1cc2cc(CNC(=O)c3cc4ccccc4o3)ccc2n1C	22*	2988*	18	x	32*	x	41*	32*	23
O=C(CSc1c2c(nc3cc(Cl)ccc13)CCCC2)NCCCN1CCOCC1	25*	1791	26*	2212	12	2060*	22	18	14

Screens deposited in PubChem by The Scripps Research Institute Molecular Screening Center.
